The values that follow come from PubChem BioAssay (NCI).

Each structure is given as a SMILES string. Values joined by “and” are separate entries in the source; they are usually repeats but may differ in a detail not shown here. Equal values may be shown once. The panel holds about 83,000 compounds, 20% with a hit somewhere; the sample as a whole holds those more often.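 Compound tested at a single concentration for 48 hours in 96-well plates; a percent growth value below 10 was scored as active.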 Active and inactive are the calls of the source.

This experiment deals with NCI-H322M lung. Kind of experiment: NCI-60 one-dose screen, 48 h (100 = growth as untreated, 0 = no growth, -100 = all killed). The following applies: 10 µM unless noted.
`CCCn1c(NC(=O)c2cccc(C(N)=O)c2)nc2ccc(CN3CCCCC3)cc21`: the growth is 82% (inactive). Next, `Fc1ccc(Nc2nnc(-c3c[nH]c4ccccc34)o2)cc1`: 94.5% (inactive); `CC1=C(C(=O)OC(C)C)C(c2ccc(O)cc2)NC(=O)N1` (centres undefined): 106% (inactive). Next, `COc1ccc(NC(=O)Cn2c(/C=C/c3ccc([N+](=O)[O-])cc3)nc3ccccc3c2=O)cc1`: 70.2% (inactive); `O=C(c1ccc(O)cc1)C1[C@H](c2ccc(Cl)cc2)[C@@H](c2ccccc2)NC12C(=O)Nc1ccccc12` (some centres undefined): 9.03% (active); `O=c1ccc(Cn2c(C(F)(F)F)cc3c(Cl)ncnc32)c[nH]1`: 67.2% (inactive).

Regarding `O=C(CSc1nc2c(c(=O)[nH]1)CCCC2)Nc1ccccc1C(=O)O`, the growth was 102% (inactive).

`COc1ccc2[nH]c(O)c(N=Nc3nc(-c4ccc(C#N)cc4)cs3)c2c1`: the growth was 83.9% (inactive). Regarding `COc1ccc(-c2nc3ccc(-c4nnc(SCC(=O)Nc5ccc(/C(C)=N\O)cc5)o4)cc3[nH]2)cc1`, the growth is 46.5% (inactive). Next, `Cc1ccc(C2CC(c3ccc(NC(=O)Nc4ccccc4)cc3)=NN2c2ccc(S(C)(=O)=O)cc2)cc1` (centres undefined): 6.06% (active); `CN1CCN(C(=O)Oc2cc3c(c4ccccc24)[C@H](CCl)CN3C(=O)c2cc3cc(OCCCN4CCC4)ccc3[nH]2)[C@H]2CSSC[C@H]21`: -13.1% (active).

Turning to `Cc1ccc(N=Nc2c(N)nn3c(-c4cc5ccccc5oc4=O)ccnc23)cc1`, the growth is 51.6% (inactive). Next, `C[C@@H]1[C@H]2C[C@@H](C[C@H]1NCc1nc3ccccc3n1C1CCCCCC1)C2(C)C`: 95.4% (inactive).

`Cc1ccc(C(=O)Nc2cc(-n3ccnc3)cc(C(F)(F)F)c2)cc1-n1cc(-c2cnc3cccnn23)nn1`: the growth is 113% (inactive). `CCC(=O)c1c2c(c3ccc4c5ccccc5ccc4n13)C(=O)c1ccccc1C2=O`: the growth is 59.1% (inactive). As to `N#Cc1c(NC(=O)N2CCOCC2)n(-c2ccc(OC(F)(F)F)cc2)c2cc(F)ccc12`, the growth is 108% (inactive).

As for `CC(=O)Nc1cccc(-n2c(COc3ccc(Br)cc3)nc3ccccc32)c1`, the growth was 103% (inactive) and 104% (inactive).

As for `COc1ccc(-c2cc(C(=O)OCc3ccc(Br)cc3)nn2-c2ccc(S(C)(=O)=O)cc2)cc1OC`, the growth was 90.9% (inactive). Next, `Cc1nc(N)ncc1-c1ccc2ncnc(N3CCc4cc(F)c(Cl)cc43)c2c1`: 28.7% (inactive); `COc1ccc(C(=O)NNC(=O)CSc2nc3sc4c(c3c(=O)n2-c2ccc(Cl)cc2)CCCC4)cc1`: 73.5% (inactive).

In the case of `Cn1cc(-c2cc3nc(-c4cn(C)c5ncccc45)cc(N)n3n2)c2cc(F)ccc21`, the growth was 52.1% (inactive).

On to `COc1ccc2[nH]c(=O)c(CSc3ccccc3Nc3nccc(-c4ccc(C(F)(F)F)cc4)n3)cc2c1`, for which the growth was 67.4% (inactive). As to `N#CC1=C(c2cccs2)Nc2c(c(-c3ccccc3)nn2-c2ccccc2)C12C(=O)Nc1ccc(Br)cc12` (centres undefined), the growth is 26.9% (inactive). `CCN1CCN(Cc2ccc(C(=O)Nc3cccc(Nc4ccc5c(OC)cccc5n4)c3)cc2C(F)(F)F)CC1`: the growth is -100% (active). Next, `O=C(Nc1ccc(S(=O)(=O)N2CCCCC2)cc1)C(Cl)Cl`: 114% (inactive); `O=[N+]([O-])c1cccc(-c2nnc3c(/C=C/c4ccc(F)cc4)nc4ccccc4n23)c1`: 101% (inactive); `COc1ccc(/C=C/C(=O)c2ccc(OC)c(S(N)(=O)=O)c2)c(C(F)(F)F)c1`: -2.93% (active). For `COc1ccc2[nH]cc(-c3cc4nc(-c5cn(C)c6ncc(Br)cc56)cc(N)n4n3)c2c1` the value was -47.5% (active). For `N#CC1=C(c2cccs2)Nc2c(c(-c3ccccc3)nn2-c2ccccc2)C12C(=O)Nc1ccc(Cl)cc12` (centres undefined) the value was 47.1% (inactive); for `Oc1ccc(F)c(Nc2nc(SCCN3CCOCC3)nc3c2cnn3CC(Cl)c2ccc(Br)cc2)c1` (centres undefined), 80.2% (inactive). As to `O=C(NNC(=S)NCCc1ccccc1)c1ccc(OCc2nc3ccc(Cl)cc3[nH]2)cc1`, the growth was 88.8% (inactive). For `COc1c(B(O)O)cc(F)cc1-c1nc2c(F)cc3[nH]ncc3c2c2c1CCCC2`, the growth was 12.6% (inactive). Regarding `C[C@H]1[C@@H](CC(=O)N[C@@H](Cc2coc3ccccc23)B(O)O)O[C@@H]2OC3(C)CC[C@H]4[C@H](C)CC[C@@H]1[C@@]24O3`, the growth is 74.9% (inactive). Next, `C#CCN(C)CCCOc1ccc(N(C)C(=O)c2cc(C(C)C)c(O)cc2O)cc1Cl`: 34.8% (inactive).
